Most compounds without a hit are left out; they make up all but 5.5% or so of the library.
MBNL1 CUG block: qHTS Assay for Inhibitors of MBNL1-poly(CUG) RNA binding; Muscleblind-like protein 1 (Homo sapiens), Q9NR56; TR-FRET MBNL1-His/biotin-(CUG)12 binding, 665/545 ratio; Potency, µM (highest dose often 57.5 µM), for inactives: at the highest dose activity change, negative = inhibition, usual class: inhibitors; 280,000 compounds, 0.036% hits; AID 2675, 2010; active means well fitted inhibition curve with a large enough effect in the signal ratio, with a control signal flat, not every such curve was filed as active; inconclusive means small, poorly fitted or top-dose-only effect, or effect the other way, or a change in a side signal; inactive means no such curve, though single readings can be large or run the other way; the % refers to the signal ratio; further: potency means the concentration at half of the fitted maximal effect; on the % scale 0 is the no-effect control and ±100 the full control effect
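Compound titration spanned 92 nM–58 uM against the MBNL1-His/biotin-(CUG)12 complex. After 60 min at room temperature with 5 nM streptavidin-XL665 and 0.055 ng/ul terbium anti-His, ratiometric 665/545 nm emission (Ex 340 nm) normalized to controls.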
RORgamma inh: qHTS for inhibitors of ROR gamma transcriptional activity. Drosophila S2 Gal4-RORgamma UAS-luciferase reporter, 20 h. Nuclear receptor ROR-gamma (Mus musculus), P51450. 310,000 compounds, 5.4% hits. Potency, µM (series often up to 53.6 µM), inactives show at the top dose activity change, negative = inhibition, usual class: inhibitors; further: potency means the concentration at half of the fitted maximal effect; on the % scale 0 is the no-effect control and ±100 the full control effect; nearly all actives have a fitted effect of over 60% in size
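Luminescence from a UAS-regulated Photinus luciferase reporter in stably transfected Drosophila Schneider cells is measured; decreased signal marks ROR gamma inhibition. Fusion expression is induced by 700 uM copper sulfate for 20 hr.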
Gal4-VP16 FLuc: VP16 counterscreen qHTS for inhibitors of ROR gamma transcriptional activity | Potency, µM (titrated, usually from 53.6 µM), without a hit: top-dose activity, negative = inhibition, usual class: inhibitors | Drosophila S2 Gal4-VP16 UAS-luciferase, luminescence, 20 h | 310,000 compounds, 3.5% hits | AID 2546, 2010;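 further: Gal4-VP16 expression switched on by copper sulfate through the metallothionein promoter; potency means the concentration at half of the fitted maximal effect; on the % scale 0 is the no-effect control and ±100 the full control effect; nearly all actives have a fitted effect of over 50% in size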
CtBP-E1A inh: qHTS Assay for Inhibitors of the CtBP/E1A Interaction; CtBP / adenovirus E1A interaction (AlphaScreen); AlphaScreen GST-E1A/His-CtBP binding, 1536-well; hits give low values; activity change, % (test concentration not listed); 340,000 compounds, 0.49% hits; AID 651724, 2012; in the data active means activity change below about -65%; inconclusive means mostly about -30% to -63%; further: on the % scale 0 is the no-effect control and ±100 the full control effect
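In 5 uL wells, 23 nL compound meets equimolar GST-E1A and His-CtBP (5X stock 125 nM each) for 2 h, 37 °C. Beads (5X, 50 ug/mL) then 1 h, 37 °C, dark.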
Six1-Eya2 blk: qHTS Assay for Inhibitors of the Six1/Eya2 Interaction | activity change, % (test concentration not listed) | 360,000 compounds, 0.56% hits | AlphaScreen GST-Six1/His-Eya2 binding, biochemical; hits give low values | Homeobox protein SIX1 (Homo sapiens) + Protein phosphatase EYA2 (Homo sapiens), … | AID 651725, 2012; in the data active means activity change below about -65%; inconclusive means mostly about -30% to -63%; further: on the % scale 0 is the no-effect control and ±100 the full control effect
Target sequence (O00167 whole entry, looked up): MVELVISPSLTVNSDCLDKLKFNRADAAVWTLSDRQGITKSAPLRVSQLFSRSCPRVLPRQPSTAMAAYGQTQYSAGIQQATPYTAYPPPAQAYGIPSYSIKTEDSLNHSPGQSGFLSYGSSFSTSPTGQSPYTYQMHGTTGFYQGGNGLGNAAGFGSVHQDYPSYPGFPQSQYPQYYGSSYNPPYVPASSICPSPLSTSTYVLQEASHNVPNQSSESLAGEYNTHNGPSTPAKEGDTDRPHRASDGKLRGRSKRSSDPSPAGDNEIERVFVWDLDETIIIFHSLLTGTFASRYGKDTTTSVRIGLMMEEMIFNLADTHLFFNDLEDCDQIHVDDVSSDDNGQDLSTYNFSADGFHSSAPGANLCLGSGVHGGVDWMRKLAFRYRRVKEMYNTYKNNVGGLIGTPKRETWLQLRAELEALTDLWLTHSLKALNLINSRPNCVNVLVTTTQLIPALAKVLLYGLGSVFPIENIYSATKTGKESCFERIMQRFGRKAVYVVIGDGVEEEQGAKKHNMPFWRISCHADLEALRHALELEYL
Target sequence (Q15475 whole entry, looked up): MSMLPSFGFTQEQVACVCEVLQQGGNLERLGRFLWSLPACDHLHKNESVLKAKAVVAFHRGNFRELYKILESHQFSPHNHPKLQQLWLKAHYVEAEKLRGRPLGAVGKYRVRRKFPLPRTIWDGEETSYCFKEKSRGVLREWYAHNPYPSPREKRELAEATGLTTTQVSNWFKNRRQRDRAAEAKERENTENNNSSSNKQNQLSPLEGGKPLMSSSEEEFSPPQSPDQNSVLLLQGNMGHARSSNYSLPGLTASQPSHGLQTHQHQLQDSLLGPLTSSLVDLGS
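Compounds are tested against tagged Six1 and Eya2 proteins bridged by glutathione donor and nickel acceptor beads; after a one-hour incubation at 37 °C without light, AlphaScreen emission is recorded.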
CBFb-RUNX1 inh: qHTS Assay for Compounds Blocking the Interaction Between CBF-beta and RUNX1 for the Treatment of Acute Myeloid Leukemia; Runt-related transcription factor 1 (Homo sapiens) + Core-binding factor subunit beta …; AlphaScreen CBFb-His/RUNX1-biotin binding, biochemical; Potency, µM (titrated, usually from 59.8 µM), without a hit: at the highest dose activity, negative = inhibition, most hits filed as inhibitors; 230,000 tested, under 10 active; AID 1477, 2009; further: % of control where 0% means no effect
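Read-out: AlphaScreen. Format: His-CBF-beta with biotinylated RUNX1 (30 nM each) preincubated 20 min, compound 15 min, Ni-chelate plus streptavidin beads 90 min; room temperature throughout.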
* = called active by the depositor; ? = inconclusive; · = not tested or not shown; [ ] = dose if it differs, or a comment. Unless noted, the call rests on the fitted dose curve; in most records, active means well fitted curve in the direction sought with a large enough effect; inconclusive means small, poorly fitted or top-dose-only effect, or another doubt; inactive means no such curve, though single readings can be large; an effect the other way counts as inactive or inconclusive.

SMILES	MBNL1 CUG block	RORgamma inh	Gal4-VP16 FLuc	CtBP-E1A inh	Six1-Eya2 blk	CBFb-RUNX1 inh
C#CCN1[C@@H]2CCN(C2)c2cc(Br)ccc2S1(=O)=O	·	·	·	3.3	2.5	·
Brc1cccc(-c2nnc3n2CCCCC3)c1	3.0%	-10.6%	-1.4%	-2.6	1.5	9.8%
Cc1cccc(/C=N/n2c(-c3ccccn3)n[nH]c2=S)c1	0.5%	?	17.8µM*	·	·	·
COC(=O)Cn1c(CCS(=O)(=O)c2ccc(Cl)cc2)nc2ccccc21	2.1%	3.55µM*	3.7%	-0.4	13.3	-0.8%
CCCCNC(=O)C1c2ccccc2OCC(=O)N1Cc1cccnc1 (centres undefined)	·	·	·	-2.6	3.7	·
COc1ccc(C2/C=C\CN(S(=O)(=O)c3ccc(C)cc3)[C@H](Cc3ccccc3)C(=O)N2Cc2ccc(F)cc2)cc1 (some centres undefined)	9.6%	-44.2%	2.9%	0.8	-4.9	17.2%
O=C(Nc1cccc(C(=O)O)c1)Nc1ccc2c(c1)OCO2	-1.7%	10µM*	11.2µM*	-4.6	6.5	·
CCC(C)(C)C1CCC(=NNc2nc3ccccc3[nH]2)CC1 (centres undefined)	10.5%	11.2µM*	?	-12.0	-6.5	-26.2%
COCCn1c(SCC(=O)c2c(N)n(C3CC3)c(=O)[nH]c2=O)nc2ccccc21	·	·	·	0.8	10.9	·
COCCCn1c(SCC(=O)NC2CCS(=O)(=O)C2)nnc1-c1ccc(Cl)cc1 (centres undefined)	·	·	·	·	0.0	·
C#CCN(C[C@@H]1[C@@H](OC(=O)Nc2c(C)noc2C)[C@@H](OC(=O)Nc2c(C)noc2C)Cn2c(=O)n(CCCCCC)c(=O)n21)S(=O)(=O)c1ccc(C)cc1	·	·	·	-4.4	-4.2	·
CCOc1ccc(N2C(=O)S/C(=C\c3cccn3C)C2=O)cc1	29.9%	?	-23.3%	-6.6	-0.6	-11.7%
Cc1ccc(OS(=O)(=O)c2ccccc2)c(/C=N/N=C2\NC(=O)C(C)S2)c1 (centres undefined)	?	8.91µM*	15.8µM*	4.6	-1.4	-7.3%
Cc1nn(C)c(C(=O)NNC(=S)Nc2ccc(Cl)cc2)c1[N+](=O)[O-]	15.7%	3.98µM*	?	-3.8	-4.9	-10.9%
c1ccc(CNCCC(Cc2ccccc2)c2ccco2)cc1 (centres undefined)	-1.9%	-4.3%	0.4%	3.3	-23.7	9.2%
COc1cccc2c1C(=O)C=C(C)C2=O	?	11.2µM*	7.08µM*	-13.7	-9.7	-2.1%
Cc1cccc(C)c1NC(=S)NNc1ncc(C(F)(F)F)cc1Cl	0.3%	7.94µM*	?	-3.7	-2.8	-5.8%
CCOc1ccc2c(c1)c(N=NC(=N)N)c(O)n2C	?	-4.6%	1.5%	?	-79.8*	-5.3%
O=C(CCCCl)NC(=S)Nc1ccc(N2CCOCC2)cc1	1.8%	2.24µM*	?	2.1	9.2	-0.4%
Cc1cc(Nc2ccccc2C(=O)O)n(-c2ccc([N+](=O)[O-])cc2)n1	?	24.5%	-7.8%	·	-81.4*	0.8%
Clc1cccc(Cc2c(-c3cccc(Br)c3)nc3c4ccccc4ccn23)c1	·	·	·	1.5	-0.3	·
Cc1ccc(S(=O)(=O)N2C(=O)/C(=C3\SC(=S)NC3=O)c3ccccc32)cc1	-7.5%	6.0%	1.1%	·	·	6.4%
Cc1ccc(-n2c(CNc3ccc(C)c(Cl)c3)n[nH]c2=S)cc1	-2.0%	2.51µM*	-16.6%	·	-18.7	-7.8%
COc1ccc(Nc2nc3ccccc3s2)cc1	-2.4%	?	1.6%	5.2	-2.2	-1.1%
CC1=C(C(=O)N(C)C)CC(CC(=O)NC2CCCCC2)C(=O)N1Cc1ccccc1 (centres undefined)	·	·	·	-4.8	-0.8	·
SMILES	MBNL1 CUG block	RORgamma inh	Gal4-VP16 FLuc	CtBP-E1A inh	Six1-Eya2 blk	CBFb-RUNX1 inh
O=C(O)c1ccc(/C=N/Nc2ncc(C(F)(F)F)cc2Cl)cc1	·	10µM*	13.1%	4.7	16.4	0.3%
O=S(=O)(Nc1ccc(C(O)(C(F)(F)F)C(F)(F)F)cc1)c1cccc2cccnc12	·	·	·	0.5	2.0	·
C=CCN1C(=CCO)[C@H]2C[C@H]3[C@@H]1CC[C@@]31c3ccccc3N3C=C4[C@@H]5N(/C=C/2[C@H]31)c1ccccc1[C@]51CC[C@H]2[C@H]1C[C@@H]4/C(=C/CO)N2CC=C	·	-3.2%[2.98 µM]	-20.7%[17 µM]	·	·	6.8%[21.7 µM]
S=C1NC[C@H](Cc2ccccc2)N1CCCCC1CCCCC1	18.9%	0.708µM*	5.01µM*	-1.2	-9.3	3.5%
CCC(=O)Nc1cccc(C(=O)/C=C/c2cc(Br)ccc2OC)c1	-4.1%	11.2µM*	?	1.5	0.4	0.7%
COc1ccc(C(c2c(C)[nH]n(C(N)=S)c2=O)C(C#N)C#N)cc1 (centres undefined)	37.7%	4.47µM*	4.47µM*	-14.8	-5.5	17.6%
CCCCn1c(-c2sccc2C)n[nH]c1=S	-1.0%	5.01µM*	11.2µM*	-3.5	3.6	5.5%
CC(C)Oc1ccc(C(=O)Nc2ncn[nH]2)cc1	-2.1%	?	?	-4.4	-15.5	·
N#CC(Cc1ccc(O)c(O)c1)C(=O)N1CCc2ccccc21 (centres undefined)	·	·	·	·	·	-22.0%
Oc1ccc(N=Nc2ccccc2)o1	-4.5%	?	15.8µM*	-3.7	2.4	·
Cc1cc(C)n2nc(C(=O)N/N=C/c3ccccc3Cl)nc2n1	11.5%	15.9%	7.4%	-6.0	-13.8	-1.0%
Cc1ccc(-c2nc3cnccn3c2Nc2ccc3c(c2)OCO3)o1	13.6%	24.9%	19.9%	-14.1	-8.6	-1.8%
COc1ccc(OC)c(S(=O)(=O)N2CCC(C(=O)NC3CCCC3)CC2)c1	-2.5%	-8.5%	-2.5%	2.9	5.8	·
O=C(CCCc1nc(-c2ccc(Cl)cc2)no1)Nc1cccnc1	2.1%	15.8µM*	11.2µM*	0.2	7.4	5.8%
O=C(NCCc1ccc(Cl)cc1)Nc1ccc(F)cc1	0.5%	4.5%	19.6%[10 µM]	·	-3.1	-2.6%
CC(=O)C1=C(c2cccc([N+](=O)[O-])c2)N(C(C)=O)n2c(C)nnc2S1	?	5.01µM*	?	-15.3	-9.4	-17.5%
CC(C)CC(=O)NC(=S)Nc1cccc2nsnc12	171.0%	7.94µM*	-7.1%	2.0	-7.3	-6.7%
S=C(NCCc1ccc(Cl)cc1)Nc1ccc(Cl)cc1Cl	?	5.62µM*	4.47µM*	9.8	?	-8.2%
O=C(O)c1cc(O)c2c(c1)C(=O)c1cccc(O)c1C2=O	?	?	?	-84.1*	-73.5*	-29.3%
